Test results published in the OligoGym collection.

Biological target: MIS12
Assay: pooled miR-30 sensor sort-seq; sequence = guide strand
Conditions: shRNA

Going from TTTTTTGCTCTTCTAATTCTGC to TTGAAATGCAATGTAGATCCGA, the sensor-assay potency score (higher = more potent) rises from -0.78 to 0.852.

Compared with TAATGTTCTGTAGTTTTCTGGA, TTAGTACATAATTCAGTCTTGT is lower in sensor-assay potency score (higher = more potent): -0.154 for the first, -0.329 for the second.

Going from TTGGTTTGAACAGTCACTGGTA to TAGATCCGAAGCATGCACGTTT, the sensor-assay potency score (higher = more potent) falls from 0.981 to 0.233.

First: TAATTCTGCAAGAAGGGCCTGC
Second: TGAAATGCAATGTAGATCCGAA
The sensor-assay potency score (higher = more potent) of the first is higher: 0.0971 for the first, 0.0164 for the second.

Biological target: MKNK2
Assay: as above
Conditions: shRNA

Going from TTTGTTATGCAGAAAGTCCAAG to TAGATGCTAGCCTCCTCGCTGA, the sensor-assay potency score (higher = more potent) rises from -0.811 to -0.602.

Compared with TAGGACGTTCCTGTGTCCCTGG, TCAAACAGCATGTTCTGGCAGG is lower in sensor-assay potency score (higher = more potent): 0.366 for the first, -0.787 for the second.

Compared with TTGTCGGGGAACTCGTACTTGC, TTATGCAGAAAGTCCAAGGCGC is higher in sensor-assay potency score (higher = more potent): -1.05 for the first, -0.181 for the second.

First: TGATGCAGGTCTGCACTCGGGC
Second: TTCCTCTGCAGGACCATGGGAG
The sensor-assay potency score (higher = more potent) of the first is lower: -1.01 for the first, -0.448 for the second.

Going from TTGATGCAGGTCTGCACTCGGG to ATCAGCTCTAGGACGTTCCTGT, the sensor-assay potency score (higher = more potent) rises from -1.43 to -0.0446.

Going from TTGAGTTTGATGCCGCTGCCCA to TCCAGCTCGTTGAAGTGCCGGC, the sensor-assay potency score (higher = more potent) falls from -0.98 to -1.11.
